Screening data (PubChem)
A selection: hits, their analogues and other compounds. The true share with any hit is near 0.99%.
RTF Ca sens act: increases calcium sensitivity of human cardiac regulated thin filaments. P19429+P45379. IANBD-labeled TnC RTF fluorescence at EC20 calcium; 0% EC20 calcium, 100% full calcium. activation, % at 7.2 µM. hit rate 0.24% among 340,000;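 active means activation above the mean over all tested compounds plus 3 SD, cut at about 30% in these data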;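 further: rise in fluorescence read as greater calcium sensitivity of cardiac thin filaments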
Keap1-Nrf2 PPI: inhibitors of human Keap1-Nrf2 protein-protein interaction; hit rate 0.15% among 340,000; Q14145; Keap1 Kelch-Nrf2 peptide fluorescence polarization, 1536-well; AID 504523; inhibition, % at 9.4 µM; in the data active means inhibition above about 12%;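 further: human Keap1 Kelch domain with fluorescein labeled Nrf2 9mer peptide probe; higher means more block of Keap1 binding to Nrf2 peptide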
LANA DNA inh: KSHV C-LANA DNA binding inhibition; MBP-C-LANA/FAM-LBS DNA binding, fluorescence polarization; inhibition, % at 9 µM; hit rate 0.078% among 340,000;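 active means highest replicate inhibition at or above 60% at 9 µM, even if other replicates fall short; inactive means all replicates below 60% inhibition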
LANA-H2B inh: blocks KSHV LANA binding to histone H2A/H2B. Q9QR71. cell-free LANA-H2A/H2B peptide, fluorescence polarization. inhibition, % (no concentration beside the values). hit rate 0.6% among 320,000. AID 2629; in the data active means inhibition mostly above about 10%, no sharp cut-off; inactive means mostly below about 6.7%
Target sequence (Q9QR71 whole entry, looked up): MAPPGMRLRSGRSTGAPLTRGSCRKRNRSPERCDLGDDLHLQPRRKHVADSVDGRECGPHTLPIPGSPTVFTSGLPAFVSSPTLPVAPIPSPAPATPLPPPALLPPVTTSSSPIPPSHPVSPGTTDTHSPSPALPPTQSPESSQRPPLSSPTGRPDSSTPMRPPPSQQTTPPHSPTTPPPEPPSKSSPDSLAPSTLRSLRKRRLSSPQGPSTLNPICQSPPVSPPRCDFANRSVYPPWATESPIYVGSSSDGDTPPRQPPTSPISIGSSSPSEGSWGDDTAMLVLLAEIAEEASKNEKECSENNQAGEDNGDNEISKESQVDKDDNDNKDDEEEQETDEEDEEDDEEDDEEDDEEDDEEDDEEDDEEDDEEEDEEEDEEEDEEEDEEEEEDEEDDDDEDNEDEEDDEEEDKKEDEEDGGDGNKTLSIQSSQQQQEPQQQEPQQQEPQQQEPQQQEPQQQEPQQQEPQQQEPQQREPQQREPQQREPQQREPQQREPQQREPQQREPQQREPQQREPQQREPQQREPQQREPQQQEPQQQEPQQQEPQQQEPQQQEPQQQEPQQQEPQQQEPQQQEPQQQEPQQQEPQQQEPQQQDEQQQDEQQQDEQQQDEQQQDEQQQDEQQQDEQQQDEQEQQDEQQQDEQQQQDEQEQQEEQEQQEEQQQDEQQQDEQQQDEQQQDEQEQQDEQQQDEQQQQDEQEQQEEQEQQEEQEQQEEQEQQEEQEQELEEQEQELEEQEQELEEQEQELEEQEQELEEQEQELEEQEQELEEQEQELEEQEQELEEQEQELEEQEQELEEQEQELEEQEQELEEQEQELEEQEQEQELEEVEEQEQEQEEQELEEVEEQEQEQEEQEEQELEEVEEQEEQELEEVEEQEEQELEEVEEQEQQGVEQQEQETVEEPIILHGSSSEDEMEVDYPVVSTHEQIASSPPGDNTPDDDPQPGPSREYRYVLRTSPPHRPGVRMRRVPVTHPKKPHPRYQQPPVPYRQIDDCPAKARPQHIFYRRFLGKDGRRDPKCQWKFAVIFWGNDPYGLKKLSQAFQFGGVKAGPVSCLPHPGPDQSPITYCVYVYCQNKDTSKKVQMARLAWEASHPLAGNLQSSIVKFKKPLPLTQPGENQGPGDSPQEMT
Cardiac RTF inh: cardiac RTF calcium desensitization; hit rate 0.12% among 340,000; inhibition, % at 7.15 µM; IANBD-labeled cardiac RTF, Ca2+ fluorescence; P19429+P45379; AID 493244;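 active means inhibition above the mean inhibition of all tested compounds plus 3 SD, cut at about 17% in these data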;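 further: assay run at fixed EC70 calcium of 1.6 mM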
Hits are given with their value; ! = a repeat was not active.

How did CCN(CC)c1ccc2c(c1)OC(N)=C(C#N)C2c1cccnc1 (stereo unspecified) do in these assays?
RTF Ca sens act: 157; Keap1-Nrf2 PPI: inactive; LANA DNA inh: inactive; LANA-H2B inh: inactive; Cardiac RTF inh: inactive

What do the screens show for `CNS(=O)(=O)c1ccc(C(=O)NCC(=O)NC(C)c2cccs2)cc1` (stereo unspecified)?
RTF Ca sens act: inactive; Keap1-Nrf2 PPI: inactive; LANA DNA inh: inactive; LANA-H2B inh: inactive; Cardiac RTF inh: inactive

What do the screens show for `CN(C)c1ccc(/C=C(\C#N)C(=O)c2ccccc2)cc1`?
RTF Ca sens act: 80; Keap1-Nrf2 PPI: inactive; LANA DNA inh: inactive; LANA-H2B inh: inactive; Cardiac RTF inh: inactive

Results for O=C(O)/C=C/c1cn(Cc2ccccc2)nc1-c1cccnc1 ?
RTF Ca sens act: inactive; Keap1-Nrf2 PPI: inactive; LANA DNA inh: inactive; LANA-H2B inh: inactive; Cardiac RTF inh: inactive

How did CCOC(=O)C1CCCN(C(=O)c2cc(COc3ccc(C)nc3)on2)C1 (stereo unspecified) do in these assays?
RTF Ca sens act: inactive; Keap1-Nrf2 PPI: inactive; LANA DNA inh: inactive; LANA-H2B inh: 18; Cardiac RTF inh: inactive

How did O=S(OCCN1CCCC1)C(c1ccccc1)c1ccccc1 (stereo unspecified) do in these assays?
RTF Ca sens act: inactive; Keap1-Nrf2 PPI: inactive; LANA DNA inh: inactive; Cardiac RTF inh: inactive

What do the screens show for `Cc1cccc(C)c1NC(=O)CNC(=O)CCC(=O)c1cccs1`?
RTF Ca sens act: inactive; Keap1-Nrf2 PPI: inactive; LANA DNA inh: inactive; LANA-H2B inh: inactive; Cardiac RTF inh: inactive

Results for COc1ccccc1C1=Nn2c(COc3ccccc3)nnc2SC1 ?
LANA-H2B inh: inactive

How did N#CC1=C(N)Oc2cc(N)ccc2C1c1cccnc1 (stereo unspecified) do in these assays?
RTF Ca sens act: inactive; Keap1-Nrf2 PPI: inactive; LANA DNA inh: inactive; LANA-H2B inh: inactive; Cardiac RTF inh: inactive

What do the screens show for `COc1ccccc1N1CCN(CC(O)COc2cccc3ccccc23)CC1` (stereo unspecified)?
RTF Ca sens act: inactive; Keap1-Nrf2 PPI: inactive; LANA DNA inh: inactive; LANA-H2B inh: 24!; Cardiac RTF inh: inactive

Results for CCCCOC(=O)Nc1cc(Cl)ccc1C ?
RTF Ca sens act: inactive; Keap1-Nrf2 PPI: inactive; LANA DNA inh: inactive; LANA-H2B inh: inactive; Cardiac RTF inh: inactive

What do the screens show for `Cc1ccnc(N/C=C(\C#N)c2nc(-c3cccc(Br)c3)cs2)c1`?
RTF Ca sens act: 95; Keap1-Nrf2 PPI: inactive; LANA DNA inh: inactive; LANA-H2B inh: inactive; Cardiac RTF inh: inactive

How did CC(C)Cn1c(=S)[nH]c2ccccc2c1=O do in these assays?
RTF Ca sens act: inactive; Keap1-Nrf2 PPI: inactive; LANA DNA inh: inactive; LANA-H2B inh: inactive; Cardiac RTF inh: inactive

How did Cc1c(NC(=O)CN2C(=O)c3cccc4cccc2c34)c(=O)n(-c2ccccc2)n1C do in these assays?
RTF Ca sens act: inactive; Keap1-Nrf2 PPI: inactive; LANA DNA inh: inactive; LANA-H2B inh: 18.2; Cardiac RTF inh: inactive

What do the screens show for `COc1cc(CNc2ccc(C)c(C)c2)cc(OC)c1OC`?
RTF Ca sens act: inactive; Keap1-Nrf2 PPI: inactive; LANA DNA inh: inactive; LANA-H2B inh: 5.5; Cardiac RTF inh: inactive

How did CCC(C#CCN1CCOCC1)(CC)OCCC#N do in these assays?
RTF Ca sens act: inactive; Keap1-Nrf2 PPI: inactive; LANA DNA inh: inactive; LANA-H2B inh: inactive; Cardiac RTF inh: inactive

What do the screens show for `CC(=O)c1cccc(OCC(=O)N(C)CC(=O)Nc2ccc(F)cc2)c1`?
LANA-H2B inh: 17.3

What do the screens show for `Cc1cc(C)nc(NC(=O)c2c(Cl)cccc2Cl)n1`?
RTF Ca sens act: inactive; Keap1-Nrf2 PPI: inactive; LANA DNA inh: 84.8; LANA-H2B inh: inactive; Cardiac RTF inh: inactive

How did COc1ccc(C(=O)N/N=C/c2c[nH]c3ccccc23)cc1 do in these assays?
RTF Ca sens act: inactive; Keap1-Nrf2 PPI: inactive; LANA DNA inh: inactive; LANA-H2B inh: inactive; Cardiac RTF inh: inactive

Results for CCN(CC)c1ccc(/C=C(/C#N)c2nc3ccccc3[nH]2)c(OC(C)C)c1 ?
RTF Ca sens act: 147.6; Keap1-Nrf2 PPI: inactive; LANA DNA inh: inactive; LANA-H2B inh: inactive; Cardiac RTF inh: inactive

How did CCO[C@H]1OC(C(=O)N2CCOCC2)=C[C@@H](c2coc3ccccc3c2=O)[C@@H]1CCCO do in these assays?
RTF Ca sens act: inactive; Keap1-Nrf2 PPI: inactive; LANA DNA inh: inactive; LANA-H2B inh: inactive; Cardiac RTF inh: inactive

What do the screens show for `CCOc1ccc(OCCCC(=O)NCCc2ccc(OC)cc2)cc1`?
RTF Ca sens act: inactive; Keap1-Nrf2 PPI: inactive; LANA DNA inh: inactive; LANA-H2B inh: 11.1; Cardiac RTF inh: inactive

How did O=c1cc(CN2CCCCCC2)nc2sccn12 do in these assays?
RTF Ca sens act: inactive; Keap1-Nrf2 PPI: inactive; LANA DNA inh: inactive; LANA-H2B inh: active; Cardiac RTF inh: inactive

Results for CC[n+]1c(C)sc2cc(C)ccc21 ?
RTF Ca sens act: inactive; Keap1-Nrf2 PPI: inactive; LANA DNA inh: inactive; LANA-H2B inh: 9.2; Cardiac RTF inh: inactive

What do the screens show for `O=C(Nc1ccc(S(=O)(=O)Nc2cnc3ccccc3n2)cc1)c1cc(F)c(F)cc1Cl`?
RTF Ca sens act: inactive; Keap1-Nrf2 PPI: inactive; LANA DNA inh: inactive; LANA-H2B inh: 22; Cardiac RTF inh: inactive

Results for CC(C)N1CC(COc2ccccc2Cl)OC1=O (stereo unspecified) ?
RTF Ca sens act: inactive; Keap1-Nrf2 PPI: inactive; LANA DNA inh: inactive; LANA-H2B inh: inactive; Cardiac RTF inh: inactive

How did O=C(COC(=O)c1cncc(Br)c1)NCc1ccc(Cl)cc1 do in these assays?
RTF Ca sens act: inactive; Keap1-Nrf2 PPI: inactive; LANA DNA inh: inactive; LANA-H2B inh: 166.9; Cardiac RTF inh: inactive

Results for CCN1CCN(Cc2c(O)ccc3c2O/C(=C\c2ccccc2)C3=O)CC1 ?
RTF Ca sens act: inactive; Keap1-Nrf2 PPI: inactive; LANA DNA inh: inactive; LANA-H2B inh: inactive; Cardiac RTF inh: inactive

Results for COc1ccc(-c2csc(NC(=O)CSc3nc(C)nc4sc(C(=O)O)c(C)c34)n2)cc1 ?
RTF Ca sens act: inactive; Keap1-Nrf2 PPI: inactive; LANA DNA inh: 103; LANA-H2B inh: inactive; Cardiac RTF inh: inactive

How did O=C(Nc1ccc(S(=O)(=O)Nc2cnc3ccccc3n2)cc1)c1ccc(Cl)cc1Cl do in these assays?
LANA-H2B inh: inactive

How did CCN(CC(=O)Nc1c(F)cccc1F)C(=O)CCCc1nc2ccccc2c(=O)[nH]1 do in these assays?
RTF Ca sens act: inactive; Keap1-Nrf2 PPI: inactive; LANA DNA inh: inactive; LANA-H2B inh: 9.7; Cardiac RTF inh: inactive

Results for COc1ccc(CCNC(=O)CS(=O)Cc2nc(-c3ccccc3Cl)oc2C)cc1OC (stereo unspecified) ?
RTF Ca sens act: inactive; Keap1-Nrf2 PPI: inactive; LANA DNA inh: inactive; LANA-H2B inh: 17.0; Cardiac RTF inh: inactive

What do the screens show for `COc1ccccc1CNC(=O)CCC(=O)Nc1nnc(C(C)C)s1`?
RTF Ca sens act: inactive; Keap1-Nrf2 PPI: inactive; LANA DNA inh: inactive; LANA-H2B inh: 20; Cardiac RTF inh: inactive

Results for COc1ccc(/C=C\C(=O)c2c(O)ccc3c(C)cc(=O)oc23)cc1OC ?
RTF Ca sens act: inactive; Keap1-Nrf2 PPI: inactive; LANA DNA inh: inactive; LANA-H2B inh: 16; Cardiac RTF inh: inactive
